Laboratory results published in PubChem BioAssay AID1209 (Sanford-Burnham Center for Chemical Genomics, 2008).
Among all 190,000 compounds or so, about 810 (0.43%) were called active. Cut-off read from the data, not from the text of the source: active = inhibition above about 50%; inactive = the rest. The full list was thinned out, with actives kept by preference.

molecular target: Mannose-6-phosphate isomerase (Homo sapiens) (UniProt P34949); assay: inhibitors of human PMI, primary screen, biochemical, fluorescence intensity, coupled assay (AID 1209); conditions: purified PMI enzyme, at 20 µM, active compounds read high;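 note: plate controls were DMSO vehicle for no effect and wells lacking substrate for full effect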
Sequence (P34949 whole entry, looked up): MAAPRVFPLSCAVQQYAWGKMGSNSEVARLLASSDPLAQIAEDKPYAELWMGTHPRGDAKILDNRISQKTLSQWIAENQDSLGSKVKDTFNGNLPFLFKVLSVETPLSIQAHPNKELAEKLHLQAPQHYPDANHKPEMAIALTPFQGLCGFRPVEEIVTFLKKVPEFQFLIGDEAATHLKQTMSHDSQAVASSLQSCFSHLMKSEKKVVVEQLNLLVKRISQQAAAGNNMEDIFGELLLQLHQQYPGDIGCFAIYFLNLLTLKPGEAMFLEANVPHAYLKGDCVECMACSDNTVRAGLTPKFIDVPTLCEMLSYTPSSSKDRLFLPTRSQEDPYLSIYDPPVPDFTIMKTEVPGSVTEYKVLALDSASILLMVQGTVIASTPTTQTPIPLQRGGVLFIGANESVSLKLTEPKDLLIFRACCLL

inhibition, active:
CCOC(=O)c1ccc(N=c2ssnc2Cl)cc1 66.1%
COc1ccc(S(=O)(=O)N2CCCC(C(=O)NCc3ccccn3)C2)cc1Cl (stereo not drawn) 62.4%
CC(C)CCOc1ccc(C(=O)C[N+]2(C)CCOCC2)cc1 81.8%
Clc1cccc(Cl)c1CNc1ccc(N2CCCC2)cc1 87.2%

inhibition, inactive:
COc1ccc(C(C)=O)c(OC(=O)c2ccc(OC)c(OC)c2)c1 17.5%
Fc1ccc(-c2nnc3sc(C4COc5ccccc5O4)nn23)cc1 (stereo not drawn) 0.9%
CCC(=O)n1nc(-c2cccnc2)nc1NCc1ccc(OC)cc1 8.8%
COc1ccc(C(C(=O)NC2CCCC2)N(Cc2cccs2)C(=O)c2ccn[nH]2)cc1OC (stereo not drawn) 11.2%
COc1c(Cl)cnn(-c2ccc(Cl)c(Cl)c2)c1=O -2.9%
Cc1cc(/N=C/N(C)C)on1 4.8%
CCc1ccc(O)c(N=Cc2cccc(C)c2O)c1 18.5%
CCOc1ccccc1N(C(=O)c1ccco1)C(C(=O)NC1CCCC1)c1cccnc1 (stereo not drawn) 5.1%
CCN(CC)c1ccc(/C=N/Nc2nc3ccccc3[nH]2)c(O)c1 29.1%
COc1ccccc1NC(=O)c1ccc(NS(=O)(=O)c2ccc(F)c(F)c2F)cc1 -19.3%
NC(=O)c1c(NC(=S)Nc2ccc(F)cc2)sc2c1CCCC2 18.7%
O=C(NCc1ccccc1)c1cccc(OCC(=O)N2CCN(C(=O)c3ccco3)CC2)c1 2%
C=CCn1c(NC(=O)c2ccco2)c(S(=O)(=O)c2ccccc2)c2nc3ccccc3nc21 7.1%
COc1cc(/C=N/NC(=O)C(Cc2c[nH]c3ccccc23)NC(=O)OCC(C)C)cc([N+](=O)[O-])c1OCc1ccccc1 (stereo not drawn) 13.6%
Cc1cc(C(=O)Nc2cccc3ccccc23)n(-c2ccccc2)n1 -11.6%
CCN(CCn1cccn1)C(=O)c1cc(COc2c(F)cccc2F)on1 5.3%
Cc1cccc(/C(N)=N/OC(=O)C23CC4CC(CC(C4)C2)C3)c1 9%
Cc1ccc(C)c(NC(=S)N(Cc2ccc(Cl)cc2)Cc2ccc(C(=O)O)cc2)c1 -4.3%
COc1ccc(C(O)c2nccn2Cc2ccccc2)cc1OC (stereo not drawn) 9.1%
CC(C)C(NC(=O)c1ccco1)C(=O)NCC(c1ccco1)N(C)C (stereo not drawn) -3.6%
CCOc1cc(-c2nc(-c3ccccc3)c(-c3cc([N+](=O)[O-])ccc3C)[nH]2)ccc1O 14.4%
S=C(Nc1ccc(Cl)cc1)Nc1cccc2cnccc12 26.4%
COc1cc(OC)cc(-n2nnnc2SCC(=O)Nc2ccc(C(C)=O)cc2)c1 5.1%
CN(CCO)c1cc(N2CCCCC2)c2nonc2c1[N+](=O)[O-] -0.9%
